Common to all, as to experiment: DAPPL (digital affinity profiling via proximity ligation, sequencing); 10 mM Tris-HCl pH 7.5, 50 mM NaCl, 1 mM DTT, 4% glycerol, room temperature, 30 min; GST-TFs on glutathione beads, 16-mer random dsDNA library, 0.1% formaldehyde crosslink after washing; high values mean tight binding
One assay addresses T1, FLI1 (Homo sapiens, UniProt Q01543 1-452).
T1 sequence: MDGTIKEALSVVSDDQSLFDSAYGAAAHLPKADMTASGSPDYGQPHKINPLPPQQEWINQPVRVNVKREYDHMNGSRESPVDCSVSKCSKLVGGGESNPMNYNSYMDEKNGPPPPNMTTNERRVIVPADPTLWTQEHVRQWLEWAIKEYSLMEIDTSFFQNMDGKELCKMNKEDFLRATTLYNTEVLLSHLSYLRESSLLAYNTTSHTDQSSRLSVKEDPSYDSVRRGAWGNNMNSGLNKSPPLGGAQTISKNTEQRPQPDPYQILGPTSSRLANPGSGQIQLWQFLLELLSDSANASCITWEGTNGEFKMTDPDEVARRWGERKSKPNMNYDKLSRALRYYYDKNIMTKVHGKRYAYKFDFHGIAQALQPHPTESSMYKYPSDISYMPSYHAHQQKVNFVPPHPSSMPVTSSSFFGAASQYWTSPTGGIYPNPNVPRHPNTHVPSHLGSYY
The conditions noted are these: protein: recombinant; tags: N-terminal GST; dsDNA, one strand shown. The essentials:
(§1)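 Binding signal is defined as a hexamer's read frequency for one factor over its frequency for the tag-only sample. To obtain reads, GST-fused human transcription factors were expressed in yeast, captured on glutathione beads, barcoded with DNA and pooled with that sample. Pools met 200 nmole of a 16-mer random double-stranded DNA library in Tris/NaCl/DTT/glycerol buffer for 30 min at room temperature before washing, 0.1% formaldehyde crosslinking, proximity ligation (BsaI/T4 ligase, 1 h, 37 °C), PCR and Illumina NextSeq500 sequencing.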

The next assay deals with T2, ELK1 (Homo sapiens, UniProt P19419 1-428).
T2 sequence: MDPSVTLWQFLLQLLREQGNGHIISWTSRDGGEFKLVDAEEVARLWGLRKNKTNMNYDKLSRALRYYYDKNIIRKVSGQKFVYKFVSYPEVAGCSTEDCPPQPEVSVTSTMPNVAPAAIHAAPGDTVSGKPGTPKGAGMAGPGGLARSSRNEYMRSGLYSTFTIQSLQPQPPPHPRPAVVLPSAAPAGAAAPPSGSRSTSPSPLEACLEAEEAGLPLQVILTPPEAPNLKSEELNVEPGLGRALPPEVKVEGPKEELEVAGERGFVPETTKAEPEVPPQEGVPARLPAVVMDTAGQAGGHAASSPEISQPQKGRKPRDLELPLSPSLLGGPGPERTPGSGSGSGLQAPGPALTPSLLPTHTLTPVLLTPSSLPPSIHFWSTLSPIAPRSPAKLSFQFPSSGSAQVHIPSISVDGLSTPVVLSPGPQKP
The conditions noted are these: protein: recombinant; tags: N-terminal GST; dsDNA, one strand shown. An outline of the steps:
as §1

Another assay concerns the target T3, GABPA (Homo sapiens, UniProt Q06546 1-454).
T3 sequence: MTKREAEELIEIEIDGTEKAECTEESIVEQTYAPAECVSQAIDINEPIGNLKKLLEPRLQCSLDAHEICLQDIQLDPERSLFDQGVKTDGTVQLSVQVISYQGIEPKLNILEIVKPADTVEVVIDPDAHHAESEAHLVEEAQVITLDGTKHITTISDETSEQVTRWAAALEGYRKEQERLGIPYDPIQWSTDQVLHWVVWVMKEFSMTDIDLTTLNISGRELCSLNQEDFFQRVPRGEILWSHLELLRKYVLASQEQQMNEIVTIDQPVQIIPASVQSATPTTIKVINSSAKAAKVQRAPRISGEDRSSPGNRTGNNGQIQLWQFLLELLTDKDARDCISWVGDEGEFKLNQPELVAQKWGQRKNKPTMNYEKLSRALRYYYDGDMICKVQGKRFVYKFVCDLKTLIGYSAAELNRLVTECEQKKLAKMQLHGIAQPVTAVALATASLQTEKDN
The conditions noted are these: protein: recombinant; tags: N-terminal GST; dsDNA, one strand shown. The essentials: as §1

The target in a further assay is T4, ERG (Homo sapiens, UniProt P11308 1-479).
T4 sequence: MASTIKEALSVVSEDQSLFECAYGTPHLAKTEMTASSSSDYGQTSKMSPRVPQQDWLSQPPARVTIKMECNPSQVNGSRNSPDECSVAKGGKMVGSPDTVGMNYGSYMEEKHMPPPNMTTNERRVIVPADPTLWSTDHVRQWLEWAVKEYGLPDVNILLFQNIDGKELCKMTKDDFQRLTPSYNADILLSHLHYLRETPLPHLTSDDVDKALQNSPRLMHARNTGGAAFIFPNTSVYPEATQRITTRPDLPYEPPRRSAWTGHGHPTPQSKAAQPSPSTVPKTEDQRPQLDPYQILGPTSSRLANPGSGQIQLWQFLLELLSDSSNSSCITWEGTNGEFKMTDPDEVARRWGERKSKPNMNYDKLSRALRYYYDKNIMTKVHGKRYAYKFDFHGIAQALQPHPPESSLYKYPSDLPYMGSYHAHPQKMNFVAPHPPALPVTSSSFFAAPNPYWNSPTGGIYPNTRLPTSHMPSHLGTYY
The conditions noted are these: protein: recombinant; tags: N-terminal GST; dsDNA, one strand shown. An outline of the steps:
as §1

The next assay concerns the target ELF1 (Homo sapiens, UniProt P32519 1-619). The conditions noted are these: protein: recombinant; tags: N-terminal GST; dsDNA, one strand shown. The essentials:
as §1

The next assay deals with T5, EHF (Homo sapiens, UniProt Q9NZC4 1-300).
T5 sequence: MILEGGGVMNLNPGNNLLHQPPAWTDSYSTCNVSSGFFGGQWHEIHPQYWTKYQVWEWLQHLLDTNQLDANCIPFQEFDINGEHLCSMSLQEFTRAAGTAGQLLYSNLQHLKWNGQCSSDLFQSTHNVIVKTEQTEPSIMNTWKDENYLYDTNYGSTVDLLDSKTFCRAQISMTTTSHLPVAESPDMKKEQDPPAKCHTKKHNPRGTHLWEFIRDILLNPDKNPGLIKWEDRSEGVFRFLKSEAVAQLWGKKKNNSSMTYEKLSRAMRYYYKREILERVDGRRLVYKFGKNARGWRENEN
The conditions noted are these: protein: recombinant; tags: N-terminal GST; dsDNA, one strand shown. The essentials: as §1

For a further assay, the target named is SPI1 (Homo sapiens, UniProt P17947 1-270). The conditions noted are these: protein: recombinant; tags: N-terminal GST; dsDNA, one strand shown. The essentials: as §1
A further assay concerns the target SPIB (Homo sapiens, UniProt Q01892 1-262). The conditions noted are these: protein: recombinant; tags: N-terminal GST; dsDNA, one strand shown. An outline of the steps: as §1
For a further assay, the target named is T6, ELK3 (Homo sapiens, UniProt P41970 1-407).
T6 sequence: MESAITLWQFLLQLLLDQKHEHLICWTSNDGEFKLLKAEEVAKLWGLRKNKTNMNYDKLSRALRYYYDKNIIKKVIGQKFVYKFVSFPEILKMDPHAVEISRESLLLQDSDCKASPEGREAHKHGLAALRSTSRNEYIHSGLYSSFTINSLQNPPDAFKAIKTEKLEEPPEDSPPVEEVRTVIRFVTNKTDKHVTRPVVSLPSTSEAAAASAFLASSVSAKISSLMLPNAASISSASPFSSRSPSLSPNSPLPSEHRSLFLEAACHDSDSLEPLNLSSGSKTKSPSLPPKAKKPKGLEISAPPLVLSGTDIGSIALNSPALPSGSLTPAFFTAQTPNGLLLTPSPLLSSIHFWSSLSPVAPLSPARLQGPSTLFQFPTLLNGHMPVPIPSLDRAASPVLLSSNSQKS
The conditions noted are these: protein: recombinant; tags: N-terminal GST; dsDNA, one strand shown. The essentials: as §1

In another assay the target is T7, FEV (Homo sapiens, UniProt Q99581 1-238).
T7 sequence: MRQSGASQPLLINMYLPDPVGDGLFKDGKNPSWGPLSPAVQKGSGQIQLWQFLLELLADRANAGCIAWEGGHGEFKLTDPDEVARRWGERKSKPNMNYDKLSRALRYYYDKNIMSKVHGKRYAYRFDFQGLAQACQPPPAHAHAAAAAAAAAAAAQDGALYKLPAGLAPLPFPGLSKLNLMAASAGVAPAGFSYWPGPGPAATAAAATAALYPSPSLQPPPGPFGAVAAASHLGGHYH
The conditions noted are these: protein: recombinant; tags: N-terminal GST; dsDNA, one strand shown. The essentials: as §1

In another assay the target is ETV5 (Homo sapiens, UniProt P41161 1-510). The conditions noted are these: protein: recombinant; tags: N-terminal GST; dsDNA, one strand shown. An outline of the steps: as §1
The target in the next assay is HSF1 (Homo sapiens, UniProt Q00613 1-529). The conditions noted are these: protein: recombinant; tags: N-terminal GST; chain copies: 3; dsDNA, one strand shown. An outline of the steps: as §1
Another assay deals with ELF4 (Homo sapiens, UniProt Q99607 1-663). The conditions noted are these: protein: recombinant; tags: N-terminal GST; dsDNA, one strand shown. An outline of the steps:
as §1

The target in a further assay is T8, ELK4 (Homo sapiens, UniProt P28324-2 1-405).
T8 sequence: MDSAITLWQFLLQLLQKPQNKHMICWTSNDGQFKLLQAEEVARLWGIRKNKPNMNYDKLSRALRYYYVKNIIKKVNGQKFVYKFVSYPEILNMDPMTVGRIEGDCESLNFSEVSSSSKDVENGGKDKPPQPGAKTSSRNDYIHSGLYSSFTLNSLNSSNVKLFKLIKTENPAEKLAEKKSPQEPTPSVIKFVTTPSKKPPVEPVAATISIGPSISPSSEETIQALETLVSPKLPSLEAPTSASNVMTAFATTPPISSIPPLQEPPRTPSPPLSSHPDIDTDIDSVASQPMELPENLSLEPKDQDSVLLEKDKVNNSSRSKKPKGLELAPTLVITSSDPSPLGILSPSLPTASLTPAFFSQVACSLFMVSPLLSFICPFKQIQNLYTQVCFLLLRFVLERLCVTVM
The conditions noted are these: protein: recombinant; tags: N-terminal GST; dsDNA, one strand shown. The essentials:
as §1

Another assay concerns the target T9, ETV2 (Homo sapiens, UniProt O00321 1-342).
T9 sequence: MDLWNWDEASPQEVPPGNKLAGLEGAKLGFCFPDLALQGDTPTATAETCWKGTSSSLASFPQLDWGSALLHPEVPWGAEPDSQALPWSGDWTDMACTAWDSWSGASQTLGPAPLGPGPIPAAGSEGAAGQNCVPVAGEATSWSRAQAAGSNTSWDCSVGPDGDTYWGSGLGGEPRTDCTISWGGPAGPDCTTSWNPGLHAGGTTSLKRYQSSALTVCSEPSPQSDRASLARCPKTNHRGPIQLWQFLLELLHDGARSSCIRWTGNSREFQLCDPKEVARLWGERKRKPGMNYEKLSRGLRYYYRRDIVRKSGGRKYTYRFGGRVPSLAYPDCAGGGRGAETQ
The conditions noted are these: protein: recombinant; tags: N-terminal GST; dsDNA, one strand shown. The essentials:
as §1

For the next assay, the target named is T10, ELF3 (Homo sapiens, UniProt P78545 1-371).
T10 sequence: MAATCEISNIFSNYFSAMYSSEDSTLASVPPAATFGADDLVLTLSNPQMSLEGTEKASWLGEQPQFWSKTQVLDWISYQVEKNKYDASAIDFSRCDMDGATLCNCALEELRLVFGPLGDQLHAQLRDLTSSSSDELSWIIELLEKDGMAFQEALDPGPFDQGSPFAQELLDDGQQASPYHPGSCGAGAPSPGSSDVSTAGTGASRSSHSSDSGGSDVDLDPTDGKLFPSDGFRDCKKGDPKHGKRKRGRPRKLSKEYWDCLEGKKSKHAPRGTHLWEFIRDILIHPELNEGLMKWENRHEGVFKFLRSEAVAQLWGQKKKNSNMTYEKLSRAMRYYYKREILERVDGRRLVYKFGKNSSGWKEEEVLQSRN
The conditions noted are these: protein: recombinant; tags: N-terminal GST; dsDNA, one strand shown. The essentials: as §1

A further assay concerns the target CRX (Homo sapiens, UniProt O43186 1-299). The conditions noted are these: protein: recombinant; tags: N-terminal GST; dsDNA, one strand shown. An outline of the steps: as §1
The target of another assay is ETV1 (Homo sapiens, UniProt P50549 1-477). The conditions noted are these: protein: recombinant; tags: N-terminal GST; dsDNA, one strand shown. An outline of the steps:
as §1

Chain of ETV5 (P41161 whole entry): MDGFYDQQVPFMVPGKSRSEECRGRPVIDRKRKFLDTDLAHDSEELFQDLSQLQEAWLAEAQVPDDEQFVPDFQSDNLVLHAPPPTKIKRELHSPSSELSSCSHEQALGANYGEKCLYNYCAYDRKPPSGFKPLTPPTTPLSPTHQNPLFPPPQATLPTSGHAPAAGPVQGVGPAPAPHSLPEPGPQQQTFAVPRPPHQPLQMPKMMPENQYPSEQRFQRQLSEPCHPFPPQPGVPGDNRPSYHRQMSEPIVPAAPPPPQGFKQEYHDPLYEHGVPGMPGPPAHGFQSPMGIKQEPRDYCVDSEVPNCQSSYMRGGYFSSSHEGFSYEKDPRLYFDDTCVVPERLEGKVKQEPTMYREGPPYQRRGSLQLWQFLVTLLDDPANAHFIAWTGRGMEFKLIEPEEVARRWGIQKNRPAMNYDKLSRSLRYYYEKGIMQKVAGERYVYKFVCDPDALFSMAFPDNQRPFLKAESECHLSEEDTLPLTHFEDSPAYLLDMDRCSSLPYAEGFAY
Chain of CRX (O43186 whole entry): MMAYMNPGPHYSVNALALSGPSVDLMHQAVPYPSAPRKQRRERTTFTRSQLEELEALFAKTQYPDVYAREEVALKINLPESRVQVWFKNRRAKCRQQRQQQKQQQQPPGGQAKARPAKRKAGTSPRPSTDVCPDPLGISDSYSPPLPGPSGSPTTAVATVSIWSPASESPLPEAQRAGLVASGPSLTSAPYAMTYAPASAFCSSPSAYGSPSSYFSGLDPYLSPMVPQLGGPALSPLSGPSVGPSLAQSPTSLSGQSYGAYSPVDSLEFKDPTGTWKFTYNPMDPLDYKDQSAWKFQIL
Chain of ELF4 (Q99607 whole entry): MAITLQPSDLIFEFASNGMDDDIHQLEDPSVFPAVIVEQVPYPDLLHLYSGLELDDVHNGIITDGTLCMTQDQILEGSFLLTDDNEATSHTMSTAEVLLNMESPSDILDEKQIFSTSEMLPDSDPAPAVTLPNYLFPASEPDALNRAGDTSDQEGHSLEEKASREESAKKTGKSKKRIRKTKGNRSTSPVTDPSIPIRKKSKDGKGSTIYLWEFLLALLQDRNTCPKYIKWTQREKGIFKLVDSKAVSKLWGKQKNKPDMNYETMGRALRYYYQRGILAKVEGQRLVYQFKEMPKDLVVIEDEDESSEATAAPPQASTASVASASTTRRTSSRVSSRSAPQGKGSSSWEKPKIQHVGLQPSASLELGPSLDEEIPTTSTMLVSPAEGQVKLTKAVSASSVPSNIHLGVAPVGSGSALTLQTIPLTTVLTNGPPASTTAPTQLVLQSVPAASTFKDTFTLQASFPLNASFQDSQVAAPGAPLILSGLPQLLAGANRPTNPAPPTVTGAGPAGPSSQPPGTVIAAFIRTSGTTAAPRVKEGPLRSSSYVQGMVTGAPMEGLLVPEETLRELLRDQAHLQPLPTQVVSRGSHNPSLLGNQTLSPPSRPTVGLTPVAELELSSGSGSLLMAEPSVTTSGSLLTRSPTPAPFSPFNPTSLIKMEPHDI
Chain of ELF1 (P32519 whole entry): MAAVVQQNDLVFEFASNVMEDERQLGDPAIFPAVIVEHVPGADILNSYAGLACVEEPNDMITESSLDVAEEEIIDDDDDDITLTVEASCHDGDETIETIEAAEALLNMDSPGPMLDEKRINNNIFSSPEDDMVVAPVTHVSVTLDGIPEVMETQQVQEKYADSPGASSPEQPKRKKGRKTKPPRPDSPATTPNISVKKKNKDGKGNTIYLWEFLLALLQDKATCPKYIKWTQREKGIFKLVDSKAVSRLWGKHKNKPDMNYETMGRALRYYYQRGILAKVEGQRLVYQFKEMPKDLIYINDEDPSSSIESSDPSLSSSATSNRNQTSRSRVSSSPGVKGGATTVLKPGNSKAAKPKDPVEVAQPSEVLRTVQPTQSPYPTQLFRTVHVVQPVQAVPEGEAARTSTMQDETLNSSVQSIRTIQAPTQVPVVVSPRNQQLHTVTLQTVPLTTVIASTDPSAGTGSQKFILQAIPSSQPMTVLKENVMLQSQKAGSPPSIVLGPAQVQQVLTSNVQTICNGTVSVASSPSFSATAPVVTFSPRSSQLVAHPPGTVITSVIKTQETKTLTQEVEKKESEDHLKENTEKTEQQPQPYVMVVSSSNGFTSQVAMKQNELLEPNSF
Chain of HSF1 (Q00613 whole entry): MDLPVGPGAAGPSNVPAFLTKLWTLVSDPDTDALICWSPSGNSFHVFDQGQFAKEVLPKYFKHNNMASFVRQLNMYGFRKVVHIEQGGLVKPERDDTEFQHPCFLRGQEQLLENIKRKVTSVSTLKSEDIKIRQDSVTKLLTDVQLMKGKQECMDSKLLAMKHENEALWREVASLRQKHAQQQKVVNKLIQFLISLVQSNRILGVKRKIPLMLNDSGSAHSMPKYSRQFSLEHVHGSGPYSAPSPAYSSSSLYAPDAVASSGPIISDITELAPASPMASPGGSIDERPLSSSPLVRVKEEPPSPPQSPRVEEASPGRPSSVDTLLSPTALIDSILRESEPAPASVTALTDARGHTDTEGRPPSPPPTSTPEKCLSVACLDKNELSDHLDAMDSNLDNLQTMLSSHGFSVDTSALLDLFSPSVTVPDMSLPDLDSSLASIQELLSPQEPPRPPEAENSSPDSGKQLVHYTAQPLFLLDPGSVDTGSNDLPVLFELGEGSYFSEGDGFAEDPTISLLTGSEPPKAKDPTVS
Chain of SPIB (Q01892 whole entry): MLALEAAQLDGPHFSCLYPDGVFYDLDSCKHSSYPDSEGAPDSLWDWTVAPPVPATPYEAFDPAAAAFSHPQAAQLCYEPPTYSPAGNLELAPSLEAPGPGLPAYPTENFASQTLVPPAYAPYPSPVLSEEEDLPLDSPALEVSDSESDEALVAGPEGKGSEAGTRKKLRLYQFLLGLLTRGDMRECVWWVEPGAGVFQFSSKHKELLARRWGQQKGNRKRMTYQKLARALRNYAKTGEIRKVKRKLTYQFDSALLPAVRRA
Chain of ETV1 (P50549 whole entry): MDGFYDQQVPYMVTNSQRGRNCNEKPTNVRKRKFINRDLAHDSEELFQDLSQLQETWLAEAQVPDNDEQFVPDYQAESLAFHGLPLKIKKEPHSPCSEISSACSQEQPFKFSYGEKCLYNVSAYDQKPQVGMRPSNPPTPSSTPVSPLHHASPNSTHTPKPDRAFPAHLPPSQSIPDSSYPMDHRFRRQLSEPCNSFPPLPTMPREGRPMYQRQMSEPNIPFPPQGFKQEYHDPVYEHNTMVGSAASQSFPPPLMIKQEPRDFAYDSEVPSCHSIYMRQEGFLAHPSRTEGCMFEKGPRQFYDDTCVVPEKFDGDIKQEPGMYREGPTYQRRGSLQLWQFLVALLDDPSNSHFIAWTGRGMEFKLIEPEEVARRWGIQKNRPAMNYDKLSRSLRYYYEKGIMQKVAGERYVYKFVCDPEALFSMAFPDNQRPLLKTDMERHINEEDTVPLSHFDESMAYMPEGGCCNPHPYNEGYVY

For the sequence CTTTCG, the binding signal with FLI1 was 1.1 fold enrichment (6-mer frequency, TF over GST control); with ELK1, 1.21 fold enrichment (6-mer frequency, TF over GST control); in the assay with GABPA it was 1.26 fold enrichment (6-mer frequency, TF over GST control); with ERG, 1.15 fold enrichment (6-mer frequency, TF over GST control); in the assay with ELF1 it was 1.3 fold enrichment (6-mer frequency, TF over GST control); with EHF, 1.3 fold enrichment (6-mer frequency, TF over GST control). Also, the binding signal is 1.23 fold enrichment (6-mer frequency, TF over GST control) in the assay with SPI1; 1.39 fold enrichment (6-mer frequency, TF over GST control) with SPIB; 1.27 fold enrichment (6-mer frequency, TF over GST control) in the assay with ELK3; 1.26 fold enrichment (6-mer frequency, TF over GST control) with FEV; 1.27 fold enrichment (6-mer frequency, TF over GST control) in the assay with ETV5; 1.65 fold enrichment (6-mer frequency, TF over GST control) with HSF1. The binding signal with ELF4 is 1.19 fold enrichment (6-mer frequency, TF over GST control); with ELK4, 1.4 fold enrichment (6-mer frequency, TF over GST control); with ETV2, 1.3 fold enrichment (6-mer frequency, TF over GST control); with ELF3, 1.4 fold enrichment (6-mer frequency, TF over GST control); with CRX, 1.37 fold enrichment (6-mer frequency, TF over GST control); with ETV1, 1.36 fold enrichment (6-mer frequency, TF over GST control).

The values above are taken from PMC7862700, “An all-to-all approach to the identification of sequence-specific readers for epigenetic DNA modifications on cytosine”.
